What all share (experiment): cell viability relative to vehicle control; higher = less cytotoxic
Holding throughout (conditions): 10 µM

One test has as its system K562. Summed up:
(§1)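 Each screen used CRISPR-edited mutant and wild-type clones from four leukaemia lines. Compounds were acoustically dispensed at a single 10 µM dose, and CellTiter-Glo luminescence was read after 48 h with the supernatant first removed. Viability was analysed in Genedata Screener and given as percent of the on-plate vehicle control.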

The subject of another test is MARIMO. Summed up: as §1
The next test deals with MOLM14. Summed up: as §1
The subject of a further test is OCI-AML2. Summed up: as §1

Where “and” joins values, the source holds several entries; their conditions need not be identical. Equal entries are not always repeated. Structures can show the parent of a compound that is named as a salt.

The cell viability is a read-out of living cells in per cent, often relative to untreated cells. Consider `CS(=O)(=O)c1ccc(C(=O)Nc2ccc(Cl)c(-c3ccccn3)c2)c(Cl)c1` [Vismodegib (GDC-0449)], for which the cell viability in the test on K562 (SRSF2 genotype: SRSF2 P95H/wt) is 93.4% and 96.9%; in the test with K562 (SRSF2 genotype: SRSF2 wt/wt), 96.7%; in the test on MARIMO (SRSF2 genotype: SRSF2 P95H/wt), 101%; in the test on MARIMO (SRSF2 genotype: SRSF2 wt/wt) it was 104%; with MOLM14 (SRSF2 genotype: SRSF2 P95H/wt), 103%; in the test with MOLM14 (SRSF2 genotype: SRSF2 wt/wt), 104%. Further, the cell viability is 96% in the test on OCI-AML2 (SRSF2 genotype: P95H/wt) and 92.9% with OCI-AML2 (SRSF2 genotype: wt/wt).

On to `Cc1ccc(=O)n(-c2ccccc2)c1` [Pirfenidone], for which the cell viability is 104% and 107% with K562 (SRSF2 genotype: SRSF2 P95H/wt); 103% with K562 (SRSF2 genotype: SRSF2 wt/wt); 103% with MARIMO (SRSF2 genotype: SRSF2 P95H/wt); 103% with MARIMO (SRSF2 genotype: SRSF2 wt/wt); 97.1% in the test on MOLM14 (SRSF2 genotype: SRSF2 P95H/wt); 98.8% in the test on MOLM14 (SRSF2 genotype: SRSF2 wt/wt). Besides, the cell viability in the test on OCI-AML2 (SRSF2 genotype: P95H/wt) is 109%; in the test with OCI-AML2 (SRSF2 genotype: wt/wt) it was 106%.

Take `COc1cc(OC)c(C(=O)CCCN2CCCC2)c(OC)c1` [Buflomedil HCl]: the cell viability in the test on K562 (SRSF2 genotype: SRSF2 P95H/wt) was 93.2% and 114%; in the test on K562 (SRSF2 genotype: SRSF2 wt/wt), 108%; with MARIMO (SRSF2 genotype: SRSF2 P95H/wt) it was 100%; in the test on MARIMO (SRSF2 genotype: SRSF2 wt/wt), 102%; with MOLM14 (SRSF2 genotype: SRSF2 P95H/wt), 112%; in the test with MOLM14 (SRSF2 genotype: SRSF2 wt/wt), 106%. For the same molecule, the cell viability in the test on OCI-AML2 (SRSF2 genotype: P95H/wt) is 113%; in the test on OCI-AML2 (SRSF2 genotype: wt/wt) it was 101%.

With `CCCN(CCC)S(=O)(=O)c1ccc(C(=O)O)cc1` [Probenecid (Benemid)], the cell viability in the test on K562 (SRSF2 genotype: SRSF2 P95H/wt) was 99.3% and 88.4%; in the test on K562 (SRSF2 genotype: SRSF2 wt/wt), 91%; in the test on MARIMO (SRSF2 genotype: SRSF2 P95H/wt), 92.1%; with MARIMO (SRSF2 genotype: SRSF2 wt/wt), 101%; with MOLM14 (SRSF2 genotype: SRSF2 P95H/wt), 96.4%; with MOLM14 (SRSF2 genotype: SRSF2 wt/wt), 97%. Moreover, the cell viability was 96.2% in the test on OCI-AML2 (SRSF2 genotype: P95H/wt) and 88.9% in the test with OCI-AML2 (SRSF2 genotype: wt/wt).

Take `COc1cc(NS(=O)(=O)c2ccc(N)cc2)nc(OC)n1` [SulfadiMethoxine sodium]: the cell viability with K562 (SRSF2 genotype: SRSF2 P95H/wt) is 106% and 100%; in the test with K562 (SRSF2 genotype: SRSF2 wt/wt), 111%; in the test with MARIMO (SRSF2 genotype: SRSF2 P95H/wt) it was 100%; in the test on MARIMO (SRSF2 genotype: SRSF2 wt/wt), 105%; with MOLM14 (SRSF2 genotype: SRSF2 P95H/wt), 106%; in the test with MOLM14 (SRSF2 genotype: SRSF2 wt/wt), 107%. Also, the results for the cell viability in the test on OCI-AML2 (SRSF2 genotype: P95H/wt) and with OCI-AML2 (SRSF2 genotype: wt/wt) were 102% and 118%, respectively.

As for `COc1cc(OC)c(/C=C/S(=O)(=O)Cc2ccc(OC)c(NCC(=O)O)c2)c(OC)c1`, the cell viability was 16.5% and 39% in the test on K562 (SRSF2 genotype: SRSF2 P95H/wt); 35.6% with K562 (SRSF2 genotype: SRSF2 wt/wt); 5.99% with MARIMO (SRSF2 genotype: SRSF2 P95H/wt); 9.46% with MARIMO (SRSF2 genotype: SRSF2 wt/wt); 0.51% in the test with MOLM14 (SRSF2 genotype: SRSF2 P95H/wt); 0.74% in the test with MOLM14 (SRSF2 genotype: SRSF2 wt/wt). Moreover, the cell viability with OCI-AML2 (SRSF2 genotype: P95H/wt) stood at 1.32%; in the test on OCI-AML2 (SRSF2 genotype: wt/wt) it was 2.98%.

In the case of `CC(C)[C@H](O)C(=O)N[C@@H](C)C(=O)N[C@@H]1C(=O)N(C)CCc2ccccc21`, the cell viability with K562 (SRSF2 genotype: SRSF2 P95H/wt) was 106% and 107%; in the test with K562 (SRSF2 genotype: SRSF2 wt/wt), 106%; in the test with MARIMO (SRSF2 genotype: SRSF2 P95H/wt) it was 96%; with MARIMO (SRSF2 genotype: SRSF2 wt/wt), 107%; in the test on MOLM14 (SRSF2 genotype: SRSF2 P95H/wt), 109%; in the test with MOLM14 (SRSF2 genotype: SRSF2 wt/wt), 105%. Besides, the cell viability in the test on OCI-AML2 (SRSF2 genotype: P95H/wt) is 101%; in the test with OCI-AML2 (SRSF2 genotype: wt/wt), 111%.

`C=CC(=O)Nc1cccc(Nc2nc(Nc3ccc(Oc4ccnc(C(=O)NC)c4)cc3)ncc2F)c1`: the cell viability in the test on K562 (SRSF2 genotype: SRSF2 P95H/wt) is 87.5% and 95.6%; in the test on K562 (SRSF2 genotype: SRSF2 wt/wt), 85.1%; in the test with MARIMO (SRSF2 genotype: SRSF2 P95H/wt), 83.4%; in the test on MARIMO (SRSF2 genotype: SRSF2 wt/wt), 83.8%; in the test on MOLM14 (SRSF2 genotype: SRSF2 P95H/wt), 53.1%; in the test on MOLM14 (SRSF2 genotype: SRSF2 wt/wt), 53.4%. For the same molecule, the cell viability turned out to be 57.5% in the test on OCI-AML2 (SRSF2 genotype: P95H/wt) and 63.8% in the test with OCI-AML2 (SRSF2 genotype: wt/wt).

Consider `CC1(C)CCCC2(C)OC(=O)C=C12` (stereo not given) [Dihydroactinidiolide], for which the cell viability with K562 (SRSF2 genotype: SRSF2 P95H/wt) is 104% and 93.7%; in the test on K562 (SRSF2 genotype: SRSF2 wt/wt), 94.5%; with MARIMO (SRSF2 genotype: SRSF2 P95H/wt) it was 97.6%; in the test with MARIMO (SRSF2 genotype: SRSF2 wt/wt), 104%; in the test on MOLM14 (SRSF2 genotype: SRSF2 P95H/wt), 93.8%; in the test with MOLM14 (SRSF2 genotype: SRSF2 wt/wt), 99.7%. Also, the cell viability is 91.1% in the test on OCI-AML2 (SRSF2 genotype: P95H/wt) and 104% in the test on OCI-AML2 (SRSF2 genotype: wt/wt).

For `CCCCCCCCCCCCCc1cccc(O)c1C(=O)O` [Ginkgolic Acid (C130)], the cell viability with K562 (SRSF2 genotype: SRSF2 P95H/wt) is 108% and 100%; in the test on K562 (SRSF2 genotype: SRSF2 wt/wt) it was 108%; with MARIMO (SRSF2 genotype: SRSF2 P95H/wt) it was 103%; with MARIMO (SRSF2 genotype: SRSF2 wt/wt), 107%; in the test on MOLM14 (SRSF2 genotype: SRSF2 P95H/wt), 104%; with MOLM14 (SRSF2 genotype: SRSF2 wt/wt) it was 110%. In addition, the cell viability is 102% with OCI-AML2 (SRSF2 genotype: P95H/wt) and 103% with OCI-AML2 (SRSF2 genotype: wt/wt).

These data come from the supplement of paper PMC10981050.
